The text below walks through data of PubChem BioAssay.

Active and inactive are the calls of the source.

The target in one assay is Albumin (Bos taurus) (UniProt P02769). As to the kind of experiment: compounds binding labelled BSA control protein – biochemical, small-molecule microarray, Alexa647 label, 635/667 nm fluorescence, artefact control for SMM control protein annotation, profiling panel (AID 1118).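 Note: score merges 667 nm emission intensity and signal-to-noise per printed compound spot.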 To be noted: BSA-A647 binding, fluorescence 635 nm, higher = more signal.
A short description of assay [1]: probe aXIP binding to arrayed compounds – biochemical, NeuroSMM set, 635/667 nm fluorescence, primary screen (AID 1119).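 Note: probe is the protein aXip251-270 applied at 1 µg/mL to compound-printed slides; binding of probe to printed compounds measured as 667 nm fluorescence plus signal to noise.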 The conditions noted are these: small-molecule microarray, higher = more signal, called active from +8 up or from −8 down.
Assay [2] can be described thus: probe aNOTCH3 binding on compound microarray – biochemical, small-molecule microarray, 635/667 nm fluorescence, primary screen (AID 1120).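 Note: probe is a biotin-tagged antibody raised against NOTCH3 rather than NOTCH3 protein; score merges spot fluorescence near 667 nm with spot signal to noise.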 To be noted: higher = more signal.
The nature of assay [3]: probe aNOTCH2 binding on compound microarray – biochemical, small-molecule microarray, 635/667 nm fluorescence, primary screen (AID 1121).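 Note: score merges feature fluorescence read at 667 nm with its signal to noise.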 The conditions noted are these: higher = more signal.
For assay [4], the target named is Carbonic anhydrase 2 (Homo sapiens) (UniProt P00918). As to the kind of experiment: compounds binding carbonic anhydrase 2 – biochemical, small-molecule microarray, Alexa647-labelled CAII, profiling panel (AID 1122). To be noted: CAII-A647 binding fluorescence, higher = more signal.
The nature of assay [5]: COS7 lysate on small-molecule microarray, probe aHis, 635 nm (AID 1123).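 Note: z-score combines 667nm fluorescence intensity with signal-to-noise per printed compound spot.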 To be noted: COS7 cell lysate, fluorescence, higher = more signal.
The nature of assay [6]: probe aLAP1 signal on lysate-treated microarray – cell lysate, small-molecule microarray, COS7 lysate, primary screen (AID 1124).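 Note: lysate comes from COS7 cells expressing LAP1 and is applied at 0.3 µg/mL; score merges spot fluorescence near 667 nm with signal-to-noise over triplicate slides.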 The conditions noted are these: probe aLAP1, fluorescence, higher = more signal.
A further assay deals with Sam68 (KHDRBS1). As to the kind of experiment: compounds binding KHDRBS1 protein – biochemical, small-molecule microarray, 635 nm fluorescence, primary screen (AID 1125).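 Note: score merges 667 nm channel intensity with signal to noise over triplicate slides.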 The conditions noted are these: higher = more signal.
Assay [7] deals with Chordin-like protein 2 (CHRDL2). As to the kind of experiment: compounds binding chordin-like 2 – biochemical, small-molecule microarray, 635 nm fluorescence, primary screen (AID 1126).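 Note: printed compound slides probed with Chrdl2 protein at 4 µg/mL for 1 h at 4 C; score merges 667 nm emission intensity with signal to noise over three replicate slides.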 To be noted: fluorescence 635 nm, higher = more signal.
Assay [8] addresses Concanavalin-A (Canavalia ensiformis) (UniProt P02866). As to the kind of experiment: compounds binding concanavalin A lectin – biochemical, small-molecule microarray, Alexa647 label, 635 nm, artefact control for SMM control protein annotation, primary screen (AID 1127).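 Note: z combines 667 nm emission intensity with signal-to-noise across three replicate slides.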 The conditions noted are these: ConA-A647 binding fluorescence, higher = more signal.
Assay [9] can be described thus: compounds binding Alexa647 anti-His antibody – biochemical, small-molecule microarray, 635 nm fluorescence, artefact control for SMM control protein annotation, primary screen (AID 1128).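 Note: score merges feature fluorescence with signal-to-noise for each printed compound spot.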 To be noted: higher = more signal.
Assay [10] deals with Human papillomavirus type 1a E7 protein (residues 1-88). Briefly: HPV1a E7 small-molecule binders, primary screen, biochemical, small-molecule microarray, residues 1-88, 635 nm (AID 1129). To be noted: small-molecule microarray binding, fluorescence 635 nm; higher = more signal.
Assay [11] concerns the target Focal adhesion kinase 1 (Homo sapiens) (UniProt Q05397). Briefly: PTK2 protein binding on printed compound slides – biochemical, small-molecule microarray, 635/667 nm fluorescence, BSA, DTT, primary screen (AID 1130).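 Note: composite of spot emission at 667 nm and signal to noise over triplicate slides.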 The conditions noted are these: 635 nm fluorescence, higher = more signal.
The subject of assay [12] is Fibrinogen (Alexa647-labelled). As to the kind of experiment: Alexa647-fibrinogen binding to printed small molecules – biochemical, small-molecule microarray, 635/667 nm fluorescence, artefact control for SMM control-protein annotation, profiling panel (AID 1131).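 Note: z-score merges 667 nm fluorescence with per-spot signal-to-noise over triplicate slides.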 To be noted: fibrinogen-A647 binding fluorescence, higher = more signal.
The target of assay [13] is Follistatin (Homo sapiens) (UniProt P19883). As to the kind of experiment: FST protein binding to printed compounds – biochemical, small-molecule microarray, 635/667 nm fluorescence, primary screen (AID 1132). To be noted: 635 nm fluorescence, higher = more signal.
Assay [14] deals with Fibroblast growth factor 2 (Homo sapiens) (UniProt P09038). Briefly: basic fibroblast growth factor binding to printed compounds – biochemical, small-molecule microarray, 635/667 nm fluorescence, primary screen (AID 1133). To be noted: FGF2, fluorescence 635/667, higher = more signal.
Assay [15] is described as follows: JC-1 mitochondrial potential readout, lung cancer cells – cell-based, A549, JC-1 fluorescence, basal, 24 h, 100 nL, profiling panel (AID 1138).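 Note: A549 lung adenocarcinoma cells under basal conditions with no added stimulus; test concentration not given here.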 The conditions noted are these: higher = more signal.
In another assay the test system is Lefty1. Briefly: Lefty1 protein binding to printed compounds – biochemical, small-molecule microarray, 635/667 nm fluorescence, primary screen (AID 1139). The conditions noted are these: fluorescence 635/667, higher = more signal.
Assay [16] concerns wheat germ agglutinin (Triticum aestivum), Alexa647-labelled. As to the kind of experiment: Alexa647-WGA lectin binding to printed small molecules – biochemical, small-molecule microarray, 635/667 nm fluorescence, artefact control for SMM control-protein annotation, profiling panel (AID 1140).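 Note: score merges 667 nm feature emission with signal to noise over triplicate slides.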 To be noted: WGA-A647 binding, 635 nm fluorescence, higher = more signal.
Assay [17] concerns the target Luciferin 4-monooxygenase (Photinus pyralis) (UniProt P08659). Briefly: inhibition of purified Photinus pyralis luciferase – biochemical, luminescence, purified enzyme, 2006 set, primary screen (AID 1141).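 Note: cell-free assay with purified firefly luciferase at 100 ng per well in PBS; test concentration not given here.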 To be noted: purified firefly luciferase, SteadyGlo luminescence, 30 min; higher = more signal, called active from +8 up or from −8 down.

Chain of Albumin (Bos taurus) (P02769 whole entry, looked up): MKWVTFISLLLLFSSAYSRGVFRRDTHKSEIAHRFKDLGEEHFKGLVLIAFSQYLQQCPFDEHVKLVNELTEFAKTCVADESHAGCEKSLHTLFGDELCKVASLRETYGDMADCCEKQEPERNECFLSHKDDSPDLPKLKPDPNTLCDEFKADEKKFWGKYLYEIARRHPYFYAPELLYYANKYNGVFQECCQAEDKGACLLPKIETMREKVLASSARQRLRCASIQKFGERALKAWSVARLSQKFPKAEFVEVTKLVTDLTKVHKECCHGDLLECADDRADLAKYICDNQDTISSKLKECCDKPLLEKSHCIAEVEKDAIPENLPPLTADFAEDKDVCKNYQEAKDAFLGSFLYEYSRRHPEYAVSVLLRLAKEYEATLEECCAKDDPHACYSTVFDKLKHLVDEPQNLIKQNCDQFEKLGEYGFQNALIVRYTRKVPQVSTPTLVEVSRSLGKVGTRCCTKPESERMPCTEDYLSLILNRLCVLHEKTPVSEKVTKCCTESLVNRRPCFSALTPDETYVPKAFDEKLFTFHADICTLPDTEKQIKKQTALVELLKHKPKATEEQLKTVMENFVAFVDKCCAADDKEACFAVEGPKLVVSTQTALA
Chain of Luciferin 4-monooxygenase (Photinus pyralis) (P08659 whole entry, looked up): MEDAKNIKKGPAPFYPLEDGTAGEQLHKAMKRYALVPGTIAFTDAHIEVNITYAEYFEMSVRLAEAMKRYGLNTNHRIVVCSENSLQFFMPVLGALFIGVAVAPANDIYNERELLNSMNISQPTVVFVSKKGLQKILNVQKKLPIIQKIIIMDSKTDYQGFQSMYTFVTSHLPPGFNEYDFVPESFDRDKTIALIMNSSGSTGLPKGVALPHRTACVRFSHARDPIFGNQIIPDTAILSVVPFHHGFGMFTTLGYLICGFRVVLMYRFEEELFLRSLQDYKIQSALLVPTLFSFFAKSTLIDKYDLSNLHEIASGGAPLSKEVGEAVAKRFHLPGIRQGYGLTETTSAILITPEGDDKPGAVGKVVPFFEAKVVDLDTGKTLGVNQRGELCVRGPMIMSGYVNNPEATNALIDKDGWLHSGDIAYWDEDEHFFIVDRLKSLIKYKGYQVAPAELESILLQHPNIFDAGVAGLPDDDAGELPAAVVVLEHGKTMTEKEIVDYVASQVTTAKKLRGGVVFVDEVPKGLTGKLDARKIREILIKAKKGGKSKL
Chain of Follistatin (Homo sapiens) (P19883 whole entry, looked up): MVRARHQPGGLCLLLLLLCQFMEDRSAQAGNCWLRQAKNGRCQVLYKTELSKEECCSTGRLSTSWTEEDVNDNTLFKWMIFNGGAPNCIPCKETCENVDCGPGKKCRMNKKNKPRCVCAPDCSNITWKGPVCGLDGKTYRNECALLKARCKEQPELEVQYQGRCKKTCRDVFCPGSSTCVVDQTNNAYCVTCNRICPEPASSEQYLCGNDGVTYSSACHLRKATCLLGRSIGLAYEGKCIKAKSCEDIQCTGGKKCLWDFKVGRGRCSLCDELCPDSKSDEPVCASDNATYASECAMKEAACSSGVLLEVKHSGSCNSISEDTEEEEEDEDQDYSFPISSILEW
Chain of Fibroblast growth factor 2 (Homo sapiens) (P09038 whole entry, looked up): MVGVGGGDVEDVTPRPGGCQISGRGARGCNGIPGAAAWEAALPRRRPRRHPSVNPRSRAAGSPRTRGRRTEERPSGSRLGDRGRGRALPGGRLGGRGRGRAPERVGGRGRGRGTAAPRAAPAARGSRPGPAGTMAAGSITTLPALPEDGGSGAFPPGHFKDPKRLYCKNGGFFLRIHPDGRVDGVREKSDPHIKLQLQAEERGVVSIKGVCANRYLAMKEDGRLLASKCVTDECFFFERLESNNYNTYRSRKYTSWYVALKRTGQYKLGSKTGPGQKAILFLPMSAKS
Chain of Concanavalin-A (Canavalia ensiformis) (P02866 whole entry, looked up): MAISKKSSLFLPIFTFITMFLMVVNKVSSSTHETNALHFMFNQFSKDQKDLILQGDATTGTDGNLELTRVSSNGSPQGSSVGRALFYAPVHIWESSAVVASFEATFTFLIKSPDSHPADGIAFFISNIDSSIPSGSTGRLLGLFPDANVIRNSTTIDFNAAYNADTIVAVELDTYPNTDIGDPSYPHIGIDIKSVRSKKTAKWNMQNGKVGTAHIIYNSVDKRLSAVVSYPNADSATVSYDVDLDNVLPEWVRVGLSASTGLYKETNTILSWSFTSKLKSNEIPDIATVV
Chain of Focal adhesion kinase 1 (Homo sapiens) (Q05397 whole entry, looked up): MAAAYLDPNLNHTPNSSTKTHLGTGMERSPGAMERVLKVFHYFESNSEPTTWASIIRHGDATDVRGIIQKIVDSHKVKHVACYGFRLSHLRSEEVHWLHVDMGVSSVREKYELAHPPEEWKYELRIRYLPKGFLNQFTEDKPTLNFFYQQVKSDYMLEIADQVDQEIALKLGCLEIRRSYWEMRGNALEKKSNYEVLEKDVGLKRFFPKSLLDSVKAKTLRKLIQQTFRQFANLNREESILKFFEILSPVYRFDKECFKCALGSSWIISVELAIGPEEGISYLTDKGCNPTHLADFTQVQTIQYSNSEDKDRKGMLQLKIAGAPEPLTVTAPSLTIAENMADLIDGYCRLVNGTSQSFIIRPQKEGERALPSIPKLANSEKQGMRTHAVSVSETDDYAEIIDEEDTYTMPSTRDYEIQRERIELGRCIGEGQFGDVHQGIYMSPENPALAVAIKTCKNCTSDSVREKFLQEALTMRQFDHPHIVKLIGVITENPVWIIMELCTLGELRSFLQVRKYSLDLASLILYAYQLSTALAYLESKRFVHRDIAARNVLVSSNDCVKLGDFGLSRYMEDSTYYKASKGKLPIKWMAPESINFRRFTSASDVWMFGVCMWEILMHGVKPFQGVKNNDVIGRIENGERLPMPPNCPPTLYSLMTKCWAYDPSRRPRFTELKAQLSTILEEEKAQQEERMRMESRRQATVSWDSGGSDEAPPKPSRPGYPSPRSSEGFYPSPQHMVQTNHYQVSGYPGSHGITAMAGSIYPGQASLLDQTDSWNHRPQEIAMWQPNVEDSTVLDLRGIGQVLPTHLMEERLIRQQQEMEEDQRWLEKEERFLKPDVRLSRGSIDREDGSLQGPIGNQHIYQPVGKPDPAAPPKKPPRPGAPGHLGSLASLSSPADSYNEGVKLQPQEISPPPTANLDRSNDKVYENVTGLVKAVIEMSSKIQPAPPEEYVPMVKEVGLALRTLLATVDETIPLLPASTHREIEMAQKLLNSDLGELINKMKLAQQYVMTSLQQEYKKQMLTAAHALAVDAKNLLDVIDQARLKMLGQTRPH

As for `COc1ccc(C(=O)Nc2cccc(CN3C(=O)[C@]4(O[C@H](CC(=O)N5Cc6ccccc6C[C@H]5CO)[C@@H]([Si](C)(C)c5ccc(OC)cc5)[C@@H]4C)c4ccccc43)c2)cc1`, the composite z-score with Albumin (Bos taurus) is -0.513; in assay [2], 0.0243; in assay [3], -0.154; in assay [4], 0.288; in [5], 0.458; in assay [6], 0.557. Also, the composite z-score in the assay on Sam68 (KHDRBS1) was determined as 1.29; in [7], 1.38; in assay [8] it was 0.858; in [9], 1.17; in [10] it was 0.481; in [11] it was 0.343. In addition, the composite z-score is 0.368 in assay [12]; 1.39 in assay [13]; 1.7 in assay [14]; 1.59 in the assay on Lefty1; -0.0276 in [16]. The composite Z-score in assay [1] is -0.222 (inactive). The figures for the z-score in assay [15] and in assay [17] were -0.806 and 0.429 (inactive), respectively.

For the molecule `CC1CC/C=C\[C@H]2OC34C=CCN(Cc5ccccc5)C(=O)[C@H]3N(CCCCCCO)C(=O)[C@@H]4C2C(=O)O1` (stereo not given in full), the composite z-score with Albumin (Bos taurus) was 0.434; in assay [2] it was -0.383; in assay [3] it was -0.133; in assay [4] it was 0.895; in [5], 0.42; in assay [6], 0.718. The composite z-score in the assay on Sam68 (KHDRBS1) was -0.957; in assay [7], -0.993; in assay [8] it was -1.45; in assay [9], 0.607; in assay [10] it was -0.415; in assay [11], -0.28. The composite z-score in assay [12] is -1.31; in assay [13], -0.909; in assay [14], -0.808; with Lefty1, -0.869; in [16], -0.51. The composite Z-score in assay [1] is -0.213 (inactive). For the same molecule, the z-score is 0.856 in assay [15] and -1.51 (inactive) in assay [17].

For `CN(C)C(=O)[C@]1(Cc2ccccc2)N=C(c2ccc(OCCCO)cc2)O[C@@H]1c1ccccc1CN=[N+]=[N-]`, the composite z-score with Albumin (Bos taurus) worked out at 0.981; in assay [2] it was 0.34; in [3], 0.0488; in assay [4], 0.582; in assay [5], 2.63; in [6], 0.407. Besides, the composite z-score in the assay with Sam68 (KHDRBS1) was 1.31; in [7], -0.321; in assay [8], 0.922; in assay [9], 0.997; in [10] it was 1.21; in assay [11], 0.438. Further, the composite z-score in assay [12] was 1.02; in [13] it was 1.04; in [14], 0.287; in the assay with Lefty1 it was 0.463; in assay [16], 0.569. Besides, in [1], the composite Z-score was 0.0333 (inactive). The z-score is 0.829 in assay [15] and 0.361 (inactive) in assay [17].

For `CC(C)N1C(=O)c2ccccc2[C@@H](C(=O)NCC(F)(F)F)[C@@H]1c1ccc(CO)cc1`, the composite z-score in the assay with Albumin (Bos taurus) was -0.826; in assay [2] it was -0.1; in assay [3], -0.07; in assay [4], 0.587; in assay [5], 0.425; in assay [6], -0.282. The composite z-score is -0.28 with Sam68 (KHDRBS1); -0.474 in [7]; 0.104 in assay [8]; -0.0668 in [9]; 0.0715 in [10]; 0.284 in [11]. Besides, the composite z-score in assay [12] is -0.537; in [13], 0.527; in [14], 0.0683; with Lefty1, -0.232; in [16] it was -0.348. In addition, in assay [1], the composite Z-score was 0.492 (inactive). Further, the values for the z-score in assay [15] and in [17] were 1.41 and -0.189 (inactive), respectively.

On to `CCOC(=O)C[C@H]1[C@H](OC(=O)c2cc3ccccc3oc2=O)[C@@H](NC(=O)CC(C)C)c2cc(OCCCO)ccc2N1C(=O)Cc1ccc(OC)cc1`, for which the composite z-score was 0.136 in the assay with Albumin (Bos taurus); -0.0376 in assay [2]; -0.146 in assay [3]; 0.607 in assay [4]; 0.935 in assay [5]; 0.18 in assay [6]. Further, the composite z-score in the assay with Sam68 (KHDRBS1) was 0.887; in [7], 0.0676; in assay [8], 0.433; in [9], 0.0111; in [10] it was 0.43; in assay [11] it was -0.0515. Also, the composite z-score in assay [12] came out at 0.942; in assay [13], 0.642; in assay [14], 0.443; with Lefty1 it was 0.849; in assay [16], 0.158. Moreover, the composite Z-score in [1] was 0.642 (inactive). Further, the z-score in assay [15] was 0.613; in assay [17], 0.411 (inactive).
